Shiga inhibitor: blocks Shiga toxin action in Vero cells; Vero cells, Shiga toxin protein synthesis inhibition reporter; inhibition, % at 38.7 µM; hit rate 9.2% among 290,000; AID 2315; in the data active = inhibition mostly above about 28%, no sharp cut-off; inactive = mostly below about 43%
CHX counter: affects cycloheximide protein synthesis inhibition readout, counter-screen. cell reporter, cycloheximide protein synthesis inhibition counterscreen. max response, %. hit rate 12% among 300,000. AID 2314; in the data active = max response mostly above about 13%, no sharp cut-off; inactive = mostly below about 14%; also: read at 38.3 µM for the half of the compounds with a filed dose
HCMV antiviral: blocks human cytomegalovirus replication; activity change, negative = inhibition, % at 57.5 µM; hit rate 4.5% among 410,000; HFF cells, HCMV-luciferase reporter, 72 h; stronger effect = lower value; in the data active = activity change below about -60%; inconclusive = no clear call, values can overlap the other calls; inactive = above about -39%
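HFF cells seeded 16 h at 37C, treated with compounds, infected with luciferase-reporter HCMV at MOI 1 PFU/cell; luciferase read at 72 h post infection, normalized to buffer-only and Salinomycin controls.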
Pf growth 48h: inhibits P. falciparum growth in the first generation, 48 h | P. falciparum luciferase growth in erythrocytes, 48 h | Potency, µM (series often up to 28.7 µM), most hits filed as inhibitors | hit rate 5.9% among 310,000
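A one-generation exposure of luciferase-tagged malaria parasites in RPMI 1640/Albumax erythrocyte culture, 37 C and 5% CO2. Inhibition is inferred from decreased luminescence after adding detection reagent.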
Pf growth 96h: P. falciparum growth inhibition at 96 hours. P. falciparum luciferase reporter growth, 96 h. Potency, µM (titrated, usually from 28.7 µM), hits mostly inhibitors. hit rate 6.9% among 320,000. AID 504834
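Luminescence readout: decreased luciferase signal marks inhibited growth of reporter-expressing P. falciparum in infected red cells (2% hematocrit, 0.05% parasitemia final), exposed to compound two generations (96 h, 37 C, 5% CO2).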
Large screens that a line does not name were inactive; ! = a repeat was not active. Most compounds without a hit are left out; they make up all but 20% or so of the library. Unless noted, calls follow the shape of the dose curve; as a rule, active = well fitted inhibition curve with a large enough effect; inconclusive = small, poorly fitted or top-dose-only effect, or another doubt; inactive = no such curve, though single readings can be large or run the other way.

COc1ccc(NC(=O)Nc2cc(C)cc(C)c2)cn1	none
C/C(CC(=O)Nc1c(C)cc(C)cc1C)=N\NC(=O)OC(C)(C)C	Shiga inhibitor 79.0, CHX counter 24.7, Pf growth 96h inconclusive
COc1ccc(CCC(C)N2CCOCC2)cc1 (centres undefined)	none
CCN1C(=O)C(Cc2nc3ccccc3c(=O)n2-c2cccc(C)c2)c2ccccc21 (centres undefined)	none (no result: Shiga inhibitor, CHX counter, Pf growth 48h, Pf growth 96h)
O=C(COc1ccccc1)c1cn(Cc2ccccc2)c2ccccc12	CHX counter 18, HCMV antiviral -63, Pf growth 48h inconclusive
CCC(=O)OC1(C(=O)CCl)[C@@H](C)C[C@H]2[C@@H]3CCC4=CC(=O)C=C[C@]4(C)[C@@]3(F)[C@@H](O)C[C@@]21C (some centres undefined)	Pf growth 48h 2.3µM, Pf growth 96h 5.2µM (no result: Shiga inhibitor, CHX counter)
Cc1ccc(S(=O)(=O)Nc2ccc3c(c2)C(=O)N([C@@H](C)CO)C[C@@H](C)[C@@H](CN(C)CC2CC2)OCCCC[C@@H](C)O3)cc1	none (no result: Shiga inhibitor, CHX counter, Pf growth 48h, Pf growth 96h)
CC(C)C1(C)C(=O)N=C2c3ccccc3C(=O)N21 (centres undefined)	Pf growth 96h 12µM
Cc1ccc(OCCNC(=O)c2ccccc2N)cc1	Shiga inhibitor 27, CHX counter 13
O=C(Nc1cccc(O)c1)c1cnn2cccnc12	Shiga inhibitor 101.5, CHX counter 40.0 (no result: Pf growth 48h)
CCCCSc1nnc(-c2ccc(NC(=O)CCc3ccccc3)cc2)n1C	Pf growth 48h inconclusive, Pf growth 96h 11.7µM
COc1cccc(NS(=O)(=O)c2ccc3[nH]cc(C(=O)NCCC(C)C)c(=O)c3c2)c1	Pf growth 48h 9.3µM
O=C(c1cccc(S(=O)(=O)N2CCCCC2)c1)N1CCc2ccccc21	HCMV antiviral -72, Pf growth 96h 1.2µM
CNS(=O)(=O)c1cc(C(=O)NCc2ccco2)ccc1Cl	none (no result: Pf growth 96h)
CCOc1ccc2nc(N3CCCC(C(=O)NCC4CCCO4)C3)sc2c1 (centres undefined)	Shiga inhibitor 75, CHX counter 45
Cc1ccc(NC(=O)CSc2nc3ccc(NC(=O)c4ccco4)cc3s2)cc1	HCMV antiviral -62 (no result: Shiga inhibitor, CHX counter, Pf growth 48h, Pf growth 96h)
Cc1ccc(Cn2c(CN3CCC(C(=O)NCC(C)c4ccccc4)CC3)cc3ccccc32)cc1 (centres undefined)	none (no result: Shiga inhibitor, CHX counter, Pf growth 48h, Pf growth 96h)
COc1cccc(C2=Nn3c(nnc3-c3cccc(OC)c3)SC2)c1	none (no result: HCMV antiviral, Pf growth 48h, Pf growth 96h)
O=C(COc1ccccc1[N+](=O)[O-])NCCC1=CCCCC1	none
CC1=NN(C(N)=S)C(=O)C1N=Nc1ccc(C)c(Br)c1 (centres undefined)	Shiga inhibitor 59.2, CHX counter 36.1 (no result: Pf growth 48h)
CC(OC(=O)c1ccc(Cl)c(S(=O)(=O)Nc2ccc(F)cc2)c1)C(=O)NC(N)=O (centres undefined)	none
CS(=O)(=O)c1cccc(C(=O)Nc2cccc(S(=O)(=O)N3CCCC3)c2)c1	Pf growth 96h inconclusive (no result: Shiga inhibitor, CHX counter)
COc1ccc(CC2=C(O)c3ccccc3C(=O)C2=O)cc1	none
Cc1cccc(CNc2ccc(C(CC(N)=O)NC(=O)Cc3cccc4ccccc34)cc2[N+](=O)[O-])c1 (centres undefined)	HCMV antiviral -79, Pf growth 48h inconclusive
CCC(C(=O)OCc1cc(=O)n2nc(C)sc2n1)c1ccccc1 (centres undefined)	none (no result: Shiga inhibitor, CHX counter, Pf growth 48h, Pf growth 96h)
CC(C)N1CCc2c(sc(NC(=O)c3ccc([N+](=O)[O-])o3)c2C(N)=O)C1	CHX counter 28, HCMV antiviral -98, Pf growth 48h 13µM, Pf growth 96h 4.7µM
C[C@@H]1CN([C@H](C)CO)C(=O)c2cc(NS(=O)(=O)c3ccccc3)ccc2O[C@@H](C)CCCCO[C@@H]1CN(C)Cc1ccccc1	none (no result: Shiga inhibitor, CHX counter, Pf growth 48h, Pf growth 96h)
CCn1cnc2cc(NC(=O)c3cccs3)ccc21	Shiga inhibitor 67, CHX counter 28
O=c1c2ccccc2oc2cc(NCCCn3ccnc3)ccc12	Shiga inhibitor 23.6, CHX counter 23.8
Cc1ccc(S(=O)(=O)Cn2nnnc2C(C(C)C)N2CCSCC2)cc1 (centres undefined)	Pf growth 96h inconclusive
Cc1nn(Cc2ccccc2)c(Cl)c1C(=O)NC(C)(C)C	none
Cc1ccc(OCCNC(=O)c2cncc(Br)c2)cc1C	HCMV antiviral -107
COC(=O)C1=C(N)N(c2ccccc2F)C2=C(C(=O)CC(C)(C)C2)C1c1ccc(OC)c(OC)c1 (centres undefined)	Pf growth 96h inconclusive
CC(C)Oc1cccc(C(=O)Nc2ncn[nH]2)c1	Pf growth 96h inconclusive
Oc1ccc(C(O)CNCCCCCCNCC(O)c2ccc(O)c(O)c2)cc1O (centres undefined)	Pf growth 48h 7.6µM, Pf growth 96h 12µM (no result: Shiga inhibitor, CHX counter, HCMV antiviral)
O=C(Nc1nnc(-c2ccc(F)cc2)o1)c1cccc([N+](=O)[O-])c1	HCMV antiviral -98, Pf growth 96h inconclusive
Cc1ccc(C)c(N/N=C2\CCCNC2=O)c1	none
Cc1cccc(Cn2nnc3c(=O)[nH]c(C4CCCN(C(=O)c5ccccc5Cl)C4)nc32)c1 (centres undefined)	none (no result: Shiga inhibitor, CHX counter, Pf growth 48h, Pf growth 96h)
COc1ccc(C(=O)Nc2ccc(Nc3ccccc3)cc2)cc1OC	Pf growth 48h inconclusive, Pf growth 96h inconclusive (no result: Shiga inhibitor)
C[C@H]1[C@@H](NC(=O)Nc2ccc(C(F)(F)F)cc2)CC[C@@]23CCCN2C(=O)CCC[C@@H]13	none (no result: Shiga inhibitor, CHX counter, Pf growth 48h, Pf growth 96h)
O=C(/C=C/c1ccccc1)CC(=O)c1ccccc1O	Shiga inhibitor 26.6, CHX counter 25.4, Pf growth 96h inconclusive
CC1CCN(c2ccc(C(=O)NCc3ccco3)cc2[N+](=O)[O-])CC1	Shiga inhibitor 54, CHX counter 22, Pf growth 48h 0.83µM, Pf growth 96h 1.2µM
C=CCNC(=S)NNC(=O)c1ccncc1	HCMV antiviral -64
COc1ccccc1Nc1nc(-c2ccccc2F)nc2ccccc12	none (no result: Shiga inhibitor, CHX counter, Pf growth 48h, Pf growth 96h)
Cc1cc(C(=O)N/N=C/c2cc(Br)cc(Br)c2OC(=O)c2cccc(F)c2)n[nH]1	HCMV antiviral -96, Pf growth 48h 12µM, Pf growth 96h inconclusive
COc1cccc(C(c2nnnn2CCc2ccccc2)N2CCN(c3ccccc3)CC2)c1OC (centres undefined)	Pf growth 48h 4.65µM, Pf growth 96h inconclusive
COCCNC(=O)CN(Cc1ccccc1)S(=O)(=O)c1ccc2nc(C)sc2c1	HCMV antiviral -61
Cc1ccc2ccc(S(=O)(=O)NCc3ccccn3)cc2c1	Shiga inhibitor 39
Cc1ccc(Cl)cc1N1CCN(C(=O)C2CCN(S(C)(=O)=O)CC2)CC1	HCMV antiviral -63.7

Source: PubChem
